Among the data in the supplement of paper PMC6555819 are PBM binding z-score values, retold here.

In the assay the test system is RARg homodimer (NR concentration 270 nM). Nature of the assay: PBM binding z-score (relative to random genomic background probes); higher = stronger binding; sequences stand for … in GC…GCGATTGACAGCGTAGAATGAAGG
In short, it runs like this:
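Binding buffer was PBS pH 7.4 with 2% milk, 0.02% Triton X-100, 1 mM DTT, 0.2 mg/mL BSA and 0.4 mg/ml salmon testes DNA. In it, ligand-free nuclear receptor dimers were incubated 1 h on custom Agilent 4×180K protein-binding microarrays carrying double-stranded probes. Antibodies against each partner (one per run) detected binding, and z-scores were calculated against random background probes after regression normalization of scanned fluorescence.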
For the sequence CTCGAAAGGTCGGTTGAGGTGAGAATACGGATAA, the PBM binding z-score stood at 3.18.
The same measure for TCTGCTAGGTCAGCTGGTCAGCTAACGAGCTGCC: 4.27; for GCTTGTAGATCATGGTTAAGAAAGACTAAGCTAA: -0.267.
The same measure for TCTGCTAGGTCAGTTTGTCAGCTAACGAGCTGCC: 2.44; for TCATATAGGTAAATGCTAGTTGAAAGTCCGATCT: 0.163; for TCTCGGAGGACACGTAAGGTCAGAGCTCGACATC: 3.84.
The same measure for ATGTCTAGGTAAAGATAGTTCAGTGAATGCAAAT: 0.794.
TATACAGGGTCAAAGTCCAGAGTACGAATGTCGA: the PBM binding z-score was found to be 4.9.
On to GGAACCAGGGCAAGTTGATAGCAGAGTTTGATGG, for which the PBM binding z-score was 1.52.
The same measure for CCTAGCAGGCCAGGGTCACTGAAGCATTTCGCTT: 2.91; for CGTCCAAGGTCAATGCTAGGACAGTGAAAGCATT: 5.95.
CCTACTGGGCCATTCATAGGTCATTGATCATATG: the PBM binding z-score came out at 1.78.
The same measure for CGAACTAGGTGATCCAGGACAGTGAATACATTGA: 0.467.
The same measure for ACTAGCAGGTCAAGTTTGGGTCACTCAAACAAAG: 5.73.
The same measure for TCTCGTAGATCAAGCAGGTTAAGAAAGCCTGAGT: -0.369.
Turning to GCTGCTAGGTCAGTTTGGTCAGCTAACGGGTACG, the PBM binding z-score was 3.29.
The same measure for CCTACTGGGCCATCAGATCATTGATATCAACGTT: 0.48; for CCGAGTGGGGCAGAAAGGTTACCATACCATCCGG: 1.23.
AGTCAAAGTTCACTAGGTAACCTAAGATTCAGCT yielded a PBM binding z-score of 5.66.
The same measure for TCTAGCAGGCCCGAGGGTCACTCAAGAGGTACGG: 1.72; for TCGACTAGGTTACCAATGGGGCATTCAGCTTTCT: 0.432; for GCGACTGGGGCATCAGCAGGTTAGCATAACTTAA: 0.0514.
TTACCAAGGTGAGCTGAGCTCGTTGATCCAACTC yielded a PBM binding z-score of -0.277.
AGAACGAGGGCAATAAGTTGATAGCACGGGTGGC had a PBM binding z-score of 1.56.
As for CGTCAAAGATCAACTAAGGTAACGTAAAGCACGC, the PBM binding z-score came to 0.647.
Sequence AGAACGAGGGCAAGCTGAGTTGATAGCAGAGTAG gave a PBM binding z-score of 1.97.
The same measure for TTACCAAGGTGAAGGGTCGTTGATGCACGCCTTG: 1.14; for CCGACTGGGGCAGAACGGTTACCATACCATCCGG: 0.284; for TCATATAGGTGAATGCTAGGTGAAAGTCCGATCT: 0.61.
Regarding TGGCCTAGGTCATTGGGCCAGTATAGTACGCATC, the PBM binding z-score was found to be 4.21.
The same measure for TCTTGTAGGTCAAGCAGGTTAAGAAAGCCTGAGT: 5.5; for ATCGAAAGGTCGAGGTGATTATAGAGAAAGGGAA: 4.23; for CGAACGAGGGCATGGGTTGATAGCAAATGCCGAT: 1.55.
With TTATATAGGTAAACAGGTGAAAGTCCGTAAGTTA, the PBM binding z-score was 0.572.
The same measure for CCTACTGGGCCAAAAAGGTCATTGAGGCCGATAA: 4.17.
The same measure for CCTACTGGGCCAAAGGTCATTCATTCCAATGCTC: 4.7.
The same measure for TAGCCTACGTCAGATCGGGCCAGTATACGCTATA: -0.517.
In turn, ATCTCTAGGAAACAAGTTCAGTGAAAGAGAGGAC came in with a PBM binding z-score of 0.918.
The same measure for CCAACTAGGTCAGAACAGGACAGTGAAGGATGAT: 3.03.
Sequence CCGACTGCGGCATAAGGTTACCATAAGCCAGCCC showed a PBM binding z-score of 0.391.
